40 sequences from the supplement of paper PMC10338343 can be followed below.

± gives the standard deviation.

The test concerns EfPiwi piRISC loaded with piRNA #1 (26 nt). Kind of test: pre-steady-state target cleavage rate (min^-1); auxiliary factor: 500 nM Ephydatia muelleri Gtsf1; guide: piRNA #1 5'p-UGAGGUAGUAGGUUGUAUAGUAUCCA; MIWI and MILI are mouse PIWI proteins and EfPiwi is from a freshwater sponge; tags in brackets are library labels; higher = faster piRNA-guided slicing of the target. The essentials:
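With or without 500 nM GTSF1 partner protein, 1 nM active affinity-purified piRISC carrying one synthetic guide was mixed with 0.1 nM transcribed, DNA-blocked target RNA library in HEPES–potassium acetate buffer at 33 °C for 0–8 or 0–960 min. Uncleaved targets were sequenced and normalised to depth and to weakly complementary targets, three trials were pooled, and k3 was capped at 0.0001 min^-1. The pre-steady-state cleavage rate came from a burst-and-steady-state fit.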
As to GGAGUGGAUACUAUACAAGCUACUACCUCA, the “pre-steady-state target cleavage rate” value was 0.008 ± 0.0032.
Under GGAGUGGAUACUAUACAACCUAGUACCUGA stands 0.00271 ± 0.001; under GGAGUGGAUACUAUACAACCUAGUACGUCA, 0.00381 ± 0.0014.
Under GGAGACCUAUGAUAUGUACCUACUAUCCUCA stands under 0.0001.
Take GGAGACGAUACUAUACAACGUACUACCUGA: the “pre-steady-state target cleavage rate” value worked out at 0.0041 ± 0.0012.
Under GGAGUGGAUACUAUACACCCUACUACCUCA stands 0.0673 ± 0.023.
Under GGAGAGGAUACAUAACAACCUACUACCUCA stands 0.00445 ± 0.004; under GGAGACGAAACUAUACAACCUACUACGUCA, 0.00245 ± 0.0024; under GGAGAGGAUAGUAUACAUCCUACUACCUCA, 0.00316 ± 0.0022.
Under “GGAGACCUAUCUAUACAACCUACUACCUCC [g2:g20:cont:t1C]” stands 0.0049 ± 0.0034; under GGAGUGGAUACUAUACAACCUACUAGGACA, 0.00314 ± 0.0029.
On to GGAGAGGAUACUAUACAACCUUCUACGUCA, for which the “pre-steady-state target cleavage rate” value was determined as 0.00356 ± 0.0021.
Under GGAGAGGAUACUAUACAAUCCUACUACCUCA stands 0.00878 ± 0.0059.
For the sequence GGAGUGGAUUCUAUACAAGCUACUACCUCA, the “pre-steady-state target cleavage rate” value was 0.00371 ± 0.0019.
Under GGAGAGGAUACUAUACAACCUACAACCUGA stands 0.00332 ± 0.0014.
Under GGAGACGAUACUAUACAACCCUACUACCUCA stands 0.00604 ± 0.0029; under GGAGUGGAUACUAUACAACCUACUUCCACA, 0.00294 ± 0.0024.
Under GGAGACCUAACUAUACAACCUAAUACCUCA stands 0.00511 ± 0.0036; under GGAGUGGAUACUAAACAACCUACUACGUCA, 0.00252 ± 0.0015; under GGAGAGGAUACUAUACAUCCUACUAGCUCA, 0.00277 ± 0.0019.
As for GGAGACCAUACUAUACAACCUAGCUACCUCA, the “pre-steady-state target cleavage rate” value is 0.00373 ± 0.0029.
On to GGAGUGGAUACUAUACAACCUACUUCGUCA, for which the “pre-steady-state target cleavage rate” value was 0.00391 ± 0.0021.
Under GGAGACGAUACUAUACCACCUACUACCUCA stands 0.0106 ± 0.0037; under GGAGACCUAUCUAAACAACCUACUACCUCA, 0.00381 ± 0.0037.
For the sequence GGAGUGGAUAGUAUACAACCUACUACCUGA, the “pre-steady-state target cleavage rate” value amounted to 0.00315 ± 0.0017.
Under “GGAGACCUAUGAUAUGUUGGUACUACCUCU [g2:g10:cont:t1U]” stands under 0.0001; under GGAGUGGAUACUAUACUACCUUCUACCUCA, 0.00331 ± 0.0022.
Under GGAGACCAUACUAUACAAGCCUACUACCUCA stands 0.00453 ± 0.0032; under GGAGAGGAUACUAUACAACCAACAACCUCA, 0.00224 ± 0.0022.
Regarding GGAGACCAUACUAUACAACCAACUAGCUCA, the “pre-steady-state target cleavage rate” value was 0.0061 ± 0.0043.
Under GGAGACCAUACUAUACAACCACUACCUCA stands 0.00558 ± 0.0034; under GGAGACCAUACUAUACAACCUAGUACCUGA, 0.00278 ± 0.0021.
In the case of GGAGACCAUACUAUACAACGCUACUACCUCA, the “pre-steady-state target cleavage rate” value amounted to 0.0082 ± 0.0044.
For GGAGACGCUACUAUACAACCUACUACCUCA, the “pre-steady-state target cleavage rate” value stood at 0.163 ± 0.051.
Under GGAGAGGAUACUAUACACCCUACUACCUCA stands 0.0114 ± 0.0053; under GGAGUGGAUACUAUACAACCUACUUGCUCA, 0.0047 ± 0.0026.
On to GGAGACCAUACUAUACAACGUACAACCUCA, for which the “pre-steady-state target cleavage rate” value turned out to be 0.00296 ± 0.0025.
As to GGAGACCUAUGAUAACAAGGAACUACCUCA, the “pre-steady-state target cleavage rate” value is under 0.0001.
Under GGAGUGGAUACUAUACAACCUUCUACGUCA stands 0.00426 ± 0.0016.
Under GGAGACGAUACUAUACAACCUAUACCUCA stands 0.00289 ± 0.0018.
